Results filed as inconclusive are left out. Active and inactive are the calls of the source. Unless noted, calls come from the whole dose curve; as a rule, active = well fitted curve in the direction sought with a large enough effect in the repeat runs; inconclusive = weak or mixed curves; inactive = no such curve, though single readings can be large; an effect the other way counts as inactive or inconclusive.
Assays:
[1] = A CellTox Green Cytotoxicity Assay to monitor cytotoxicity in HEK293 cells - 32 hour (AID 1224881); note: nearly all actives have a fitted effect of over 40% in size; note: potency is the fitted concentration of half-maximal effect
Summary of the method: (§1)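 Seeding of HEK293 cells together with cytotoxicity dye preceded a 5 h incubation at 37 C/5% CO2. Test compounds in DMSO were then added and fluorescence monitored across 40 h.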

[2] = A CellTox Green Cytotoxicity Assay to monitor cytotoxicity in HepG2 cells - 0 hour (AID 1224882); note: nearly all actives have a fitted effect of over 35% in size
Summary of the method: (§2)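 Nonlytic assay: viable cells exclude the dye, so fluorescence scales with cell death. HepG2 at 600 cells/well, compounds added after 5 h, signal read across 40 h.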

[3] = A CellTox Green Cytotoxicity Assay to monitor cytotoxicity in HepG2 cells - 32 hour (AID 1224883); note: nearly all actives have a fitted effect of over 50% in size; note: potency is the fitted concentration of half-maximal effect
Summary of the method: as §2

[4] = A CellTox Green Cytotoxicity Assay to monitor cytotoxicity in HEK293 cells - 8 hour (AID 1224884); note: nearly all actives have a fitted effect of over 35% in size
Summary of the method: as §1

[5] = qHTS RealTime-Glo MT Cell Viability Assay in HepG2 cells - 16 hour (AID 1224885); note: nearly all actives have a fitted effect of over 50% in size
Summary of the method: (§3)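 qHTS, HepG2, 600 cells/well, RealTime-Glo (NanoLuc + prosubstrate) added with cells; 5 h preincubation; DMSO compound addition; 37 C; luminescence at 0/8/16/24/32/40 h.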

[6] = qHTS RealTime-Glo MT Cell Viability Assay in HEK293 cells - 24 hour (AID 1224886); note: top concentration of the series differs between compounds; nearly all actives have a fitted effect of over 50% in size
Summary of the method: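 Assay medium contained NanoLuc luciferase plus cell-permeant prosubstrate, added with HEK293 cells at 600 cells/well. After 5 h at 37 C/5% CO2 compounds were added; plates stayed at 37 C for 40 h with serial luminescence reads.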

[7] = qHTS RealTime-Glo MT Cell Viability Assay in HEK293 cells - 8 hour (AID 1224887); note: top concentration of the series differs between compounds; nearly all actives have a fitted effect of over 50% in size
Summary of the method: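 Tox21 screen in HEK293 using RealTime-Glo MT chemistry, with cells and reagent co-dispensed. Luminescence proportional to viable cell number was captured at intervals during 40 h compound exposure at 37 C.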

[8] = qHTS RealTime-Glo MT Cell Viability Assay in HepG2 cells - 0 hour (AID 1224889); note: nearly all actives have a fitted effect of over 50% in size
Summary of the method: as §3

[9] = A CellTox Green Cytotoxicity Assay to monitor cytotoxicity in HepG2 cells - 8 hour (AID 1224890); note: nearly all actives have a fitted effect of over 45% in size; note: potency is the fitted concentration of half-maximal effect
Summary of the method: as §2

[10] = qHTS assay to identify small molecule antagonists of the androgen receptor (AR) signaling pathway using the MDA cell line in the presence of 0.5 nM R1881 - cell viability counter screen (AID 1259242); note: nearly all actives have a fitted effect of over 45% in size
Summary of the method: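 R1881 at 0.5 nM final stimulated MDA-kb2 cells during 16 hr compound treatment at 37C. Cytotoxicity read: CellTiter-Fluor fluorescence after 30 min.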

[11] = molecular target: Estrogen receptor (Homo sapiens) (UniProt P03372); experiment: qHTS assay to identify small molecule antagonists of the estrogen receptor alpha (ER-alpha) signaling pathway using the BG1 cell line in the presence of 0.1 nM 17-beta-estradiol (AID 1259244); note: nearly all actives have a fitted effect of over 50% in size
Summary of the method: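 VM7Luc4E2; 4xERE-luciferase; 0.1 nM E2 final; 22 h co-incubation, 37C; ONE-Glo luminescence after 30 min at room temperature.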

[12] = qHTS assay to identify small molecule HDAC inhibitors (AID 1259364);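 note: wild-type HCT-116 cells with endogenous class I/II HDAC activity; top concentration of the series differs between compounds; nearly all actives have a fitted effect of over 45% in size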
Summary of the method: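 Relative class I and II HDAC activity is taken from the luminogenic signal in HCT-116 cells, with compound exposure 2 hr and reagent development 30 min at room temperature.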

[13] = qHTS assay to identify small molecule HDAC inhibitors - cell viability counter screen (AID 1259365)
Summary of the method: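 Luminescence from CellTiter-Glo, developed 30min at room temperature, reports viability of wild-type HCT-116 cells treated 2hr with compounds at 37 C and 5% CO2 after overnight plating.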

[14] = qHTS assay to identify small molecule antagonists of the sonic hedgehog signaling (Shh) pathway - cell viability counter screen (AID 1259367); note: nearly all actives have a fitted effect of over 55% in size; note: potency is the fitted concentration of half-maximal effect
Summary of the method: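 Using CellTiter-Fluor, viability of Gli1-Luc reporter 3T3 cells is read by fluorescence in the wells used for the Shh luciferase assay. Treatment lasts 23 hr with conditioned medium, then reagent 1 hr at 37C.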

[15] = qHTS assay to identify small molecule agonists of the sonic hedgehog signaling (Shh) pathway (AID 1259368; calls by dose curve;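 note: NIH/3T3-derived 3T3Gli1-Luc cells carrying a stable Gli1-driven firefly luciferase reporter; series mostly up to about 92 µM; nearly all actives have a fitted effect of over 15% in size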)
Summary of the method: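 Mouse fibroblast (NIH/3T3) reporter cells with stably integrated Gli1-Luc were treated 24 hr with compound; firefly luciferase luminescence served as the read-out.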

[16] = qHTS assay to identify small molecule antagonists of the estrogen receptor alpha (ER-alpha) signaling pathway using the BG1 cell line in the presence of 0.1 nM 17-beta-estradiol - cell viability counter screen (AID 1259241); note: nearly all actives have a fitted effect of over 40% in size
Summary of the method: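 VM7Luc4E2, 4,000 cells/well, phenol red-free medium + 10% charcoal-stripped FBS; 24 hr plating; cpd + 0.1 nM E2 final, 22 hr 37C/5% CO2; CellTiter-Fluor 30 min, fluorescence.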

[17] = qHTS assay to identify small molecule agonists of the sonic hedgehog signaling (Shh) pathway - cell viability counter screen (AID 1259366); note: nearly all actives have a fitted effect of over 50% in size; note: potency is the fitted concentration of half-maximal effect
Summary of the method: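 Cytotoxicity counter screen run in the same wells as the Shh reporter assay. NIH/3T3 cells carrying a Gli1 response element–driven luciferase were treated with DMSO-dissolved compounds for 24hr, and live-cell protease activity was measured with CellTiter-Fluor.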

[18] = A CellTox Green Cytotoxicity Assay to monitor cytotoxicity in HEK293 cells - 16 hour (AID 1224888); note: nearly all actives have a fitted effect of over 35% in size
Summary of the method: as §1

[19] = qHTS assay to identify small molecule phospholipidosis (PLD) inducers (AID 1259344; active = well fitted curve in the direction sought with a large enough effect; an effect the other way counts as inactive or inconclusive)
Summary of the method: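 Fluorescent phospholipid staining (LipidTOX Red) measured by automated microscopy in fixed HepG2 cells after 24 h treatment; nuclei counterstained with Hoechst 33342; amiodarone as reference inducer.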

[20] = molecular target: Androgen receptor (Homo sapiens) (UniProt P10275); experiment: qHTS assay to identify small molecule antagonists of the androgen receptor (AR) signaling pathway using the MDA cell line in the presence of 0.5 nM R1881 (AID 1259243); note: nearly all actives have a fitted effect of over 50% in size
Summary of the method: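 We exposed MDA-kb2 cells to compounds under 0.5 nM R1881 stimulation for 16 hr at 37C and quantified MMTV-driven luciferase by luminescence.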

Measured: Potency

Estrogen receptor (Homo sapiens), sequence (P03372 whole entry, looked up): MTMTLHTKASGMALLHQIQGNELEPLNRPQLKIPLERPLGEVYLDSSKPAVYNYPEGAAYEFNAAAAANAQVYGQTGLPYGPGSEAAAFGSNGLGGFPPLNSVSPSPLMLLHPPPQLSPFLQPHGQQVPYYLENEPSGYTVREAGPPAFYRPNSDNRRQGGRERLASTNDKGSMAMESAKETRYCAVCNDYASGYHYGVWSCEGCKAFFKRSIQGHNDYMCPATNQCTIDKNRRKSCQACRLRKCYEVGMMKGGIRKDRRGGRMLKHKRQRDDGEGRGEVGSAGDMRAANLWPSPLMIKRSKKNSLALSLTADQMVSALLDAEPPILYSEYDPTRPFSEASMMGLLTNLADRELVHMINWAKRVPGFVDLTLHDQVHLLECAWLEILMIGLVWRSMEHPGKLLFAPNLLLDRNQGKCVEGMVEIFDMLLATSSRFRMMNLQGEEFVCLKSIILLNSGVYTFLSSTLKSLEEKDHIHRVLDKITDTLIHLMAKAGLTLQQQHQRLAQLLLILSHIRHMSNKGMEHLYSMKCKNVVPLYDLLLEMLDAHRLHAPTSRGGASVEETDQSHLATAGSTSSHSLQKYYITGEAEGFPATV
Androgen receptor (Homo sapiens), sequence (P10275 whole entry, looked up): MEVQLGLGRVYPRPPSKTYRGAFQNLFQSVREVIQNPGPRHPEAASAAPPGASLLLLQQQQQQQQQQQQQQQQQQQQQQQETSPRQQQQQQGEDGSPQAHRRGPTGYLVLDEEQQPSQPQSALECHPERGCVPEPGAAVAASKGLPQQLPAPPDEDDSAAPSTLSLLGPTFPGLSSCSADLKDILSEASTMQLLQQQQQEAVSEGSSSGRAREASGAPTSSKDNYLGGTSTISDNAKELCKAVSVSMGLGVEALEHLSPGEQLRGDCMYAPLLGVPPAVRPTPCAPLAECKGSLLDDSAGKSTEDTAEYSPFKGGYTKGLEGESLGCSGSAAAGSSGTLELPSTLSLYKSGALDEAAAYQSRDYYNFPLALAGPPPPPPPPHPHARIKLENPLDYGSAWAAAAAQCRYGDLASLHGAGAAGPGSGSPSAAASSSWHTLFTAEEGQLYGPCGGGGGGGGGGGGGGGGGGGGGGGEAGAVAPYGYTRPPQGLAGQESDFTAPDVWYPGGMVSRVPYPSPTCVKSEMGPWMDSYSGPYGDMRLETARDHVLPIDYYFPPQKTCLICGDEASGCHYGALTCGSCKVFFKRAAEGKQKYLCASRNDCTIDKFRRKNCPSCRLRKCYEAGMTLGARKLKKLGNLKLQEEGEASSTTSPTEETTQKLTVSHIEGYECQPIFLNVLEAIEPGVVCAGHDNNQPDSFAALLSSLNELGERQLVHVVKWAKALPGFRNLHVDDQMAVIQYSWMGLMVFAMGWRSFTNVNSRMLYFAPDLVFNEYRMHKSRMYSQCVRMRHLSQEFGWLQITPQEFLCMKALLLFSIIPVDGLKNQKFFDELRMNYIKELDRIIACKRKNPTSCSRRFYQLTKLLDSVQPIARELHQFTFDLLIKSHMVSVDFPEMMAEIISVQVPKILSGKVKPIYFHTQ

CCC(C)c1cccc(C(C)CC)c1O (stereo unspecified)
active: [1] 30.9 µM | [3] 19.5 µM | [9] 19.5 µM
not listed: [16] | [17] | [18] | [19] | [20]
inactive: all other assays above

CCCCN(CCCC)C(=S)[S-].CCCCN(CCCC)C(=S)[S-].[Ni+2]
not listed: [15] | [18] | [19] | [20]
inactive: all other assays above

O.O.O.O.O.O.O=S(=O)([O-])[O-].[Ni+2]
not listed: [8] | [11] | [16] | [17] | [19] | [20]
inactive: all other assays above

NC(=O)C(Cl)Cl
not listed: [8] | [11] | [19] | [20]
inactive: all other assays above

N#CSCc1ccccc1
not listed: [8] | [14] | [18] | [19] | [20]
inactive: all other assays above

CCN(CC)C(=O)N[C@@H]1C=C2c3cccc4[nH]cc(c34)C[C@@H]2N(C)C1
not listed: [14] | [17] | [18] | [20]
inactive: all other assays above

BrCCCBr
not listed: [8] | [11] | [15] | [18] | [19]
inactive: all other assays above

CCCCCCC[CH2][Sn]([Cl])([Cl])[CH2]CCCCCCC
not listed: [7] | [15] | [19] | [20]
inactive: all other assays above

O=S(=O)(O)F
not listed: [15] | [18] | [19] | [20]
inactive: all other assays above

CC(Cc1ccc(OCC(=O)O)cc1)NCC(O)c1csc(C(F)(F)F)n1 (stereo unspecified)
active: [17] 6.11 µM | [14] 3.86 µM
not listed: [18] | [19] | [20]
inactive: all other assays above

From PubChem BioAssay (Tox21)
